Most compounds without a hit are left out; they make up all but 4.1% or so of the library.
ssDAF-12 act: S. stercoralis DAF-12 activation, primary screen. HEK293 ssDAF-12/GRIP1 lit1-tk-luc reporter, luminescence; % of 3 µM dafachronic acid response. activation, % at 6.8 µM. 370,000 tested, 1% active;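 active = activation above the mean over all tested compounds plus 3 SD, cut at about 0.9% in these data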
DAX1 inh-1: inhibitors of DAX1 repression of SF-1 activated StAR promoter; 370,000 tested, 1.1% active; inhibition, % at 6.8 µM; AID 652010; HEK293T StAR-luciferase reporter, SF-1/DAX-1 repression relief;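 active = inhibition above the mean over all tested compounds plus 3 SD, cut at about 3.6% in these data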;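 note: higher inhibition means more luminescence from relief of DAX-1 repression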
hcDAF-12 act: H. contortus DAF-12 activation, primary screen. activation, % at 6.8 µM. HEK293 hcDAF-12 lit1-tk-luc reporter, luminescence; 0% DMSO, 100% Δ7-dafachronic acid. 370,000 tested, 1.4% active;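 active = activation above the mean of all tested compounds plus 3 SD, cut at about 5.5% in these data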
DAX1 inh-2: inhibitors of human orphan nuclear receptor DAX1 (NR0B1) | HEK293 Gal4-DAX1 luciferase reporter, luminescence | inhibition, % at 6.75 µM | 340,000 tested, 0.99% active | AID 504766;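 active = inhibition above the mean over all tested compounds plus 3 SD, cut at about 4.2% in these data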;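 note: inhibition shows as a rise in luminescence from relieved DAX1 repression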
Target sequence (P51843 207-470 limits assumed): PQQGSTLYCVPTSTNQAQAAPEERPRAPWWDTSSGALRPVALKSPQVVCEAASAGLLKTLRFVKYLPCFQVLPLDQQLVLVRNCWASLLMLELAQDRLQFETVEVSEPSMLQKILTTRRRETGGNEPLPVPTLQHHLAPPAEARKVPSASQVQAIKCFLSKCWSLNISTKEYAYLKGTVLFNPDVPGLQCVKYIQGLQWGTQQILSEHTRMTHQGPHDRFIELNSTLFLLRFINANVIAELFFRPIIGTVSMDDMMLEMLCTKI
hgDAF-12 ag: hgDAF-12 agonism, primary luciferase screen; HEK293 GAL4-hgDAF12 UAS-luciferase reporter, agonist luminescence; normalized to butyrate control; activation, % at 6.8 µM; 370,000 tested, 1.8% active; AID 687014;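 active = activation above a cutoff set at the mean of all screened compounds plus 3 SD, cut at about 10% in these data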
Each line names hits and unclear results; the compound was inactive in the other large screens.

COc1ccc(/C=N/N=C2/SCC(=O)N2Cc2ccccc2)cc1	DAX1 inh-2 5.8, hgDAF-12 ag 13
CCOC(=O)N1CCN(C(=O)C[C@H]2C[C@@]3(C(=O)OC)C(=C[C@H](C4CCCC4)O[C@@H]3C)N(CCc3ccc(OC)c(OC)c3)C2=O)CC1	none (no result: DAX1 inh-2)
O=C(NCc1cccnc1)c1cc(-c2cccs2)on1	hgDAF-12 ag 12
Cc1cc(C)c2c(CN3CCC(C)CC3)cc(=O)oc2c1C	DAX1 inh-2 4.8
N/C(=N\OC(=O)c1ccccc1F)c1cccc([N+](=O)[O-])c1	DAX1 inh-2 5.4
Cc1cc(NC(=O)Cn2cc([N+](=O)[O-])cn2)no1	DAX1 inh-2 4.7
Cc1cc(CNC(=O)Cn2nc(C)c([N+](=O)[O-])c2C)c2ccccc2n1	DAX1 inh-1 4.3
O=C(CSc1nc2ccccc2c(=O)n1-c1ccc(Cl)cc1)N/N=C/C=C/c1ccccc1[N+](=O)[O-]	hcDAF-12 act 5.8
Fc1ccc(NCc2cccnc2)cc1F	ssDAF-12 act 1.2
CC(=O)CC[C@@H]1CC[C@]2(CCCN(C(=O)c3ccno3)C2)O1	none (no result: DAX1 inh-2)
CC1=C(C(=O)NC(C)CCc2ccccc2)C2(CCC(C)CC2)OC1=O (stereo unspecified)	DAX1 inh-2 5.1
CC(C)c1ccc(C(=O)Nc2cccnc2)cc1	hgDAF-12 ag 10.5
COc1ccc(NC(=O)c2csc3c2CCCC3)cc1	none (no result: ssDAF-12 act, DAX1 inh-1, hcDAF-12 act, hgDAF-12 ag)
N#CCC[C@@H]1CC[C@]2(CCCN(C(=O)c3ccc4ccccc4n3)C2)O1	none (no result: DAX1 inh-2)
Cc1ccc(C(=O)C2CCN(CC(=O)N3CCOCC3)CC2)cc1	none (no result: DAX1 inh-2)
COc1ccc2c(ccc[n+]2CC(=O)c2ccccc2)c1	none
COc1ccccc1N1CCN(/N=C/c2ccc([N+](=O)[O-])cc2)CC1	none
COc1ccc2ccc(=O)oc2c1	none
CC(C)(CC(=O)O)CC(=O)Nc1ccc2c(c1)ncn2CCc1ccccc1	DAX1 inh-2 4.5
CCOC(=O)C1C(c2cccnc2)NC(=O)NC1(O)C(F)(F)F (stereo unspecified)	none
O=C(NCCCN1CCOCC1)C(=O)N/N=C/c1ccc2c(c1)OCO2	DAX1 inh-2 4.4
CC(=O)Nc1ccc(S(=O)(=O)Nc2nc3ccccc3s2)cc1	none
CC(C)(C)c1ccc(-c2cn(C[C@H](Cc3ccccc3)n3c(=O)c4ccccc4n3Cc3ccccc3)nn2)cc1	none (no result: DAX1 inh-2)
O=C1CC2c3cc(-c4cc5ccccc5o4)ccc3CCN2C(=O)CN1Cc1ccccc1 (stereo unspecified)	none (no result: DAX1 inh-2)
COc1ccc(NC(=O)C2C(c3ccc4c(c3)OCO4)=Nc3ccccc3N2C(C)=O)cc1 (stereo unspecified)	hcDAF-12 act 6.2 (no result: DAX1 inh-2)
Cc1cccnc1NC(=S)Nc1ccc(F)cc1F	hgDAF-12 ag 11
Cc1cccc(C)c1NC(=O)CNC(=O)CCC(=O)N1CCOCC1	DAX1 inh-1 3.7
O=C(Nc1ccccc1C(F)(F)F)OCCCN1CCC2(CCC(c3ccccc3)CC2)C1=O (stereo unspecified)	none (no result: DAX1 inh-2)
COC(=O)[C@H](C(C)C)N(CCCc1cn(Cc2ccc(C)cc2)nn1)S(=O)(=O)c1ccccc1Br	none (no result: DAX1 inh-2)
CCC(C(=O)Nc1ccccc1N1CCCC1)c1cccc(C)c1 (stereo unspecified)	none (no result: DAX1 inh-2)
Cc1ccc(OC(=O)c2ccc(S(=O)(=O)N(C)C)cc2)c(-n2nc3ccccc3n2)c1	DAX1 inh-2 4.3, hgDAF-12 ag 12
COC(=O)c1cc(-c2ccc(C)cc2)c(=O)n2c1CCC2	none (no result: DAX1 inh-2)
CCc1ccc(OCC(=O)N/N=C/c2cc([N+](=O)[O-])ccc2N2CCCCCC2)cc1	none
O=C(N/N=C/CCc1ccccc1)C1CCCCC1	none
C=CCNC1CCC12CCC(c1ccccc1)CC2 (stereo unspecified)	none (no result: DAX1 inh-1, DAX1 inh-2)
O=S1(=O)CC(O)C(N(CCO)C(=S)Nc2ccccc2)C1 (stereo unspecified)	DAX1 inh-2 5.3
COc1ccccc1NC(=S)NNC(=O)c1nn(C)c(C)c1Cl	none
Cc1cccc(NC(=S)NNC(=O)c2csc3c2CCCC3)c1	hgDAF-12 ag 11
CC(C)(C)NC(=O)C[C@H]1C[C@H](C(=O)N2CCOCC2)[C@@]2(CCC3CCCC3)c3[nH]c4cc(-c5ccco5)ccc4c3CCN2C1=O	none (no result: ssDAF-12 act, DAX1 inh-1, hcDAF-12 act, hgDAF-12 ag)
C/C(=N\NC(=S)NCC(C)(C)C)c1cc(F)cc(F)c1O	DAX1 inh-2 4.7
CC(=O)NCCC(=O)Nc1sc2c(c1-c1nc3ccccc3[nH]1)CCCC2	none
O=C(NCC(=O)N1CCCCCCC1)c1ccc(Cl)cc1	hgDAF-12 ag 12
O=C(NC1=NCCS1)c1ccccc1F	none (no result: DAX1 inh-2)
CCN(CC(=O)Nc1ccccc1SC)Cc1nc2ccccc2c(=O)[nH]1	DAX1 inh-2 5.0
O=C(N/N=C/c1ccccc1[N+](=O)[O-])c1ccncc1	none
COc1cccc(C(=O)N[C@@H](CC(C)C)C(=O)N2CCC[C@H]2C(=O)NCc2ccccc2)c1	none (no result: DAX1 inh-2)
COc1ccc2sc(-c3ccccc3OC)c(-c3ccc(OC)c(F)c3)c2c1	none
C[n+]1ccc(/C=C/c2ccccc2O)c2ccccc21	hcDAF-12 act 6.5
COc1ccc2c(c1)CN1C(=O)N(CCc3ccccc3)S(=O)(=O)CC21 (stereo unspecified)	none (no result: DAX1 inh-2)
COC(=O)C(C(=O)OC)[C@H]1C=C[C@@H](C(=O)NS(=O)(=O)c2ccc(C)cc2)N(C(C)=O)C1	none (no result: DAX1 inh-2)
Nc1ccc2nc(-c3ccccc3)[nH]c2c1	ssDAF-12 act 1.7
N/C(=N\OC(=O)c1ccccc1Br)c1ccc([N+](=O)[O-])cc1	hcDAF-12 act 6.1
c1ccc2sc(-c3ccc4c(c3)OCO4)nc2c1	none (no result: ssDAF-12 act, DAX1 inh-1, hcDAF-12 act, hgDAF-12 ag)
O=C(C[C@H]1C[C@H](C(=O)N2CCOCC2)[C@@]2(CCC3CCCC3)c3[nH]c4cc(-c5ccco5)ccc4c3CCN2C1=O)NCCN1CCOCC1	DAX1 inh-1 3.7
COc1cc(-c2cnc3c(NC(C)=O)cc(-c4ccc(N5CCN(C)CC5)cc4)cn23)cc(OC)c1OC	none (no result: DAX1 inh-2)
Cc1occc1C(=O)OCC(=O)Nc1ccc(F)cc1	hgDAF-12 ag 10.6
COCC(=O)n1nc(-c2ccccc2)nc1NCc1cccs1	DAX1 inh-2 5.2
COc1ccc2c(c1)CN1C(=O)N(CC(C)C)S(=O)(=O)CC21 (stereo unspecified)	none (no result: DAX1 inh-2)
c1ccc(OCc2nc3ccccc3[nH]2)cc1	hgDAF-12 ag 11
O=C1CCN(C(=O)c2ccc(Cl)cc2)N1	none
Cc1sc(NC(=O)c2ccc(F)cc2)c(CN2CCCCCC2)c1C	hgDAF-12 ag 11
O=C(NC(Cc1c[nH]c2ccccc12)C(=O)O)/C(=C/c1ccc(F)cc1)NC(=O)c1ccccc1 (stereo unspecified)	ssDAF-12 act 0.9
CCN(CC)c1ccc(NC(=S)NCC2CCCO2)cc1 (stereo unspecified)	DAX1 inh-1 4.4
CN1OC[C@@H]2CN[C@H](c3ccc(-n4ccnc4)cc3)C[C@@H]21	none (no result: DAX1 inh-2)
COc1cccc(/C(N)=N/OC(=O)Cc2ccccc2[N+](=O)[O-])c1	DAX1 inh-2 4.7
O=S1(=O)c2c(cccc2N2CCSCC2)Oc2ccccc2CN1Cc1cn(Cc2ccc(Cl)cc2)nn1	none (no result: DAX1 inh-2)
NC(=O)CNC(=O)c1ccc(Cl)cc1	DAX1 inh-2 5.6

Bioassay records: PubChem, The Scripps Research Institute Molecular Screening Center
